Bioassay records deposited in PubChem by several laboratories.
TWEAK-Fn14 inh = blocks TWEAK-Fn14 interaction in a reporter cell assay; TWEAK-stimulated Fn14 reporter cells, luciferase luminescence, 8 h; inhibition, % at 10 µM; 2% of 360,000 active; in the data active means inhibition above about 50%
LMP1 NFkB inh = inhibitors of Epstein-Barr LMP1-induced NF-kappaB reporter; LMP1-induced NF-kappaB luciferase reporter cells, luminescence; inhibition, % at 12.5 µM; 0.69% of 350,000 active; AID 504558; in the data active means inhibition above about 41%;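 further: 0% = neutral control wells and 100% = reference inhibitor control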
PAX8 reporter = PAX8 transcriptional activity inhibition; inhibition, % at 12.6 µM; RMG-I TPO-luciferase reporter, SteadyGlo, 24 h; 1.2% of 360,000 active;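 active means mean replicate inhibition at least 60% with every replicate also reaching 60%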;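 further: luciferase light reporting Pax8 driven TPO promoter activity; plate controls were median of neutral control wells for no effect and mitoxantrone controls for full effect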
TROY signal inh = inhibitors of TROY-dependent NF-kB signaling | Q293 LMP1-TROYcd NF-kB luciferase reporter, 4 h | inhibition, % at 10 µM | 0.98% of 360,000 active;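 active means compounds whose plate-normalised and pattern-corrected inhibition of the luciferase reporter signal at the single screening dose is 50% or more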
LGR2 antag = blocks bursicon-induced cAMP signaling via Drosophila LGR2 | HEK293 LGR2, CRE-luciferase, bursicon-stimulated, 4 h | inhibition, % at 9.99 µM | 0.35% of 380,000 active | AID 720647;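 active means drop in luminescence signal, shown as inhibition above about 50% in the replicate tests, limit read from the data, passing the limit was not always enough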;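 further: agonist challenge used bursicon conditioned medium at about half maximal strength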
EWS-Fli inh = inhibitors of EWS/Fli oncoprotein transcriptional activity. A673 NR0B1-luciferase reporter, viability-normalised. inhibition, % at 12.6 µM. 0.67% of 350,000 active. AID 651661;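 active means mean inhibition of at least 50% after viability correction, with every replicate also passing that limit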;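 further: firefly luciferase signal divided by Alamar Blue viability fluorescence both relative to DMSO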
* = called active by the depositor; / = not tested or not shown. This is a sample that favours compounds with a hit; in the whole collection about 3.2% have one here.

SMILES	TWEAK-Fn14 inh	LMP1 NFkB inh	PAX8 reporter	TROY signal inh	LGR2 antag	EWS-Fli inh
Clc1ccc(OCc2nn3c(-c4ccco4)nnc3s2)c(Cl)c1	47	2	/	69*	/	/
O=C(N/N=C/c1ccc(Cl)cc1)c1cc(-c2cccnc2)nc2ccccc12	-18	-17	13	18	-12	52*
Cc1ccccc1-c1nc(-c2ccccn2)no1	97*	61*	73*	81*	95*	83*
COc1cccc(-c2cc3onc(-c4ccccc4)c3c(=O)n2C)c1	70*	-16	-195	61*	26	17
Cc1noc(C)c1S(=O)(=O)Nc1ccc2c(c1)C(=O)N([C@@H](C)CO)C[C@@H](C)[C@H](CN(C)C(=O)Nc1ccc(F)cc1)OCCCC[C@H](C)O2	/	/	-11	/	-2	-10
Cc1n[nH]c(C)c1CCc1nc2c3ccccc3nc(SCC(=O)Nc3ccccc3F)n2n1	28	1	43	-10	/	/
c1ccc(-n2nnc3c(N4CCOCC4)ncnc32)cc1	87*	53*	/	43	83*	/
C[C@@H]1CN([C@@H](C)CO)C(=O)c2cc(Br)cnc2O[C@@H]1CN(C)CC1CCCC1	/	/	/	/	24	-8
O=C1c2sc3nc4ccccc4n3c2C(=O)N1c1ccccc1Cl	-1	5	/	/	/	/
CC1(C(=O)NCc2ccc(F)c(F)c2)Cc2c(-c3cccc(C(N)=O)c3)ccnc2O1 (stereo not given)	-13	/	12	-12	-14	21
COC(=O)c1sc(NC(=S)NC(=O)c2ccccc2F)nc1C	52*	-1	34	21	-11	-48
CC1=Nc2cc(C(=O)NCCCOC(C)C)ccc2Sc2ccc(C)cc21	1	-4	28	33	0	59*
O=C(CCl)N=c1sccn1Cc1ccccc1Cl	-1	6	100*	4	-10	63*
FC(F)(F)c1ccccc1Cc1c(-c2ccc(Cl)cc2)nc2c3ccccc3ccn12	-4	/	16	-69	-19	7
O=C(COc1cccc(NC(=O)c2ccccc2)c1)c1ccc(F)cc1	5	-5	69*	-8	-10	-10
COc1ccc(Cc2nnc(N/N=C/c3ccc(O)cc3)[nH]c2=O)cc1OC	26	61*	60	10	33	/
CCCn1c(CN2CCN(C(=O)OCC)CC2)nc2cc(NC(=O)CC)ccc21	15	-29	21	8	14	59*
Oc1ccccc1CNc1ccc2c(c1)OCCO2	39	8	-30	30	-15	-50
Cc1nn(-c2ccccc2)c(N2CCCC2)c1/C=N/NC(=O)c1cc2ccccc2cc1O	27	5	-11	10	/	-45
CCCN(CCC)S(=O)(=O)c1ccc(Cl)c([N+](=O)[O-])c1	17	2	-5	33	84*	54*
CCc1nc(N2[C@@H](C#N)[C@H](c3ccccc3-c3ccccc3F)[C@@H]2CO)sc1C	/	/	-15	/	23	58*
Cc1ccc(N2C(=O)c3ccccc3C2=O)cc1	-13	2	1	-59	-34	1
COc1ccc(/C=C2\CCC/C(=C\c3ccc(OC)c(OC)c3OC)C2=O)c(OC)c1OC	7	/	13	21	17	8
Cn1cnc(S(=O)(=O)N2CCCCN3[C@H](CO)[C@@H](c4ccc(C#CC5CCCC5)cc4)[C@H]3C2)c1	/	/	-12	/	-1	-4
Brc1ccc(-c2cn3nc4c(nc3n2)CCCC4)cc1	-16	38	/	-4	/	/
SMILES	TWEAK-Fn14 inh	LMP1 NFkB inh	PAX8 reporter	TROY signal inh	LGR2 antag	EWS-Fli inh
C[C@@H]1CN([C@H](C)CO)C(=O)c2cc(N(C)C)ccc2O[C@@H](C)CCCCO[C@@H]1CN(C)C(=O)NC1CCCCC1	/	/	53	/	-1	0
CO[C@H]1CN(C)C(=O)c2cc(NC(=O)c3nc4ccccc4s3)ccc2OC[C@@H](C)N(Cc2cncnc2)C[C@@H]1C	/	/	/	/	3	-20
O=C(NC(=S)N1CCN(Cc2ccc3c(c2)OCO3)CC1)c1cccc(Br)c1	7	15	76*	9	-10	17
Cc1cc(Nc2cccc([N+](=O)[O-])c2)c2ccccc2n1	-20	12	11	2	12	18
CCCc1cn(CC[C@H]2CC[C@@H](NC(=O)Nc3ccc4c(c3)OCO4)[C@@H](CO)O2)nn1	/	/	-5	/	-9	10
Nc1c2ccccc2nc2ccccc12	-33	-20	-12	-64	96*	45
Cc1ccc(S(=O)(=O)Nc2ccc3c(c2)CC(=O)N([C@H](C)CO)C[C@H](C)[C@@H](CN(C)Cc2ccc(Cl)c(Cl)c2)O3)cc1	/	/	82*	/	14	10
COc1cccc2c(N/N=C/c3ccccc3)cc(C)nc12	25	2	-6	1	-62	6
CN1CCN(C(=O)CCCN2C(=O)/C(=C/c3ccccc3)SC2=S)CC1	-13	-16	8	-15	19	-27
C[C@H]1CN([C@@H](C)CO)C(=O)c2c(c3ccccc3n2C)-c2ccccc2CO[C@@H]1CN(C)C(=O)Nc1ccc2c(c1)OCO2	/	/	-53	/	9	-25
Nc1c(C(=O)NCc2ccco2)c2nc3ccccc3nc2n1CCc1ccc(F)cc1	21	2	/	64*	/	/
CCOC(=O)C1=C[C@@H](C2CCCCC2)N(S(=O)(=O)c2ccc([N+](=O)[O-])cc2)[C@H]1c1ccccc1	75*	/	25	-9	8	15
COc1ccc(-c2ccc3n(c2=O)C[C@H]2[C@H](CO)[C@@H](C(=O)NC4Cc5ccccc5C4)N[C@@H]32)cc1	/	/	14	/	-3	-3
CCOc1ccc2[nH]c3c(N4CCN(c5ccccn5)CC4)ncnc3c2c1	19	10	/	19	/	/
COc1cccc(NC(=O)N2CC(=O)N3[C@H](CO)[C@H](c4ccc(Br)cc4)[C@@H]3C2)c1	/	/	/	/	-1	9
C=C1C(=O)C23C(O)C1CCC2C12COC3(O)C(O)C1C(C)(C)CCC2O (stereo not given)	75*	/	/	47	/	68*
CCOC(=O)N1CCC(n2c(=S)[nH]c3ccccc3c2=O)CC1	17	66*	/	3	-41	/
COC(=O)c1ccc(NC(=O)c2ccc(NS(=O)(=O)c3cccc4cccnc34)cc2)cc1	3	13	/	-12	/	/
